Hit rate of the full screen: of about 320,000 compounds, about 2,100 (0.66%) were called active. About 53% were inconclusive and are not listed. This is one part of a sample in which actives are shown more often than they occur. The call rests on the fitted dose curve; in most records, active means well fitted inhibition curve with a large enough effect in the signal ratio, with a control signal flat (not every such curve was filed as active); inconclusive means small, poorly fitted or top-dose-only effect, or effect the other way, or a change in a side signal; inactive means flat fitted curve, though single readings scatter; the % refers to the signal ratio.
Potency means the concentration at half of the fitted maximal effect.

A short description of the test: qHTS Assay for Lipid Storage Modulators in Drosophila S3 Cells.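 On cell number change: cells counted by Cell Tracker Red CMTPX staining in the red channel.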 The conditions noted are these: BODIPY lipid droplet fluorescence, 18-24 h, cells fed with added oleic acid; cell number change: measured here: cell count max response; series mostly up to 46.1 µM. An outline of the steps:
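Drosophila S3 cells loaded with oleic acid (400 uM, as added) and compounds at several concentrations; lipid droplets imaged by 488-nm laser-scanning cytometry, 500–530 nm intensity and object ratio to cell channel. Percent activity normalized to 20 uM Triacsin C.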
For the compound `O=C1C(Cl)=C(Nc2ccccc2)C(=O)c2ccccc21`, the Potency result was “inactive” and the cell number change was found to be -30.2%.

Regarding `CC(=O)c1nn(-c2cccc(Br)c2)cc1C(=O)c1ccccc1`, the Potency entry was “inactive” and the cell number change was -13.8%.

As to `O=C1NC2(CCSC2)C(=O)N1CC(=O)N(Cc1ccccc1)C1CCS(=O)(=O)C1` (stereo not drawn), the Potency result is “inactive” and the cell number change is 1.14%.

In the case of `CCCNc1c(NS(=O)(=O)c2ccc(Br)cc2)c(=O)oc2ccccc12`, the Potency entry is “inactive” and the cell number change worked out at -47.1%.

Consider `Cc1ccc(-c2nc(NC(=O)c3nn(C)cc3[N+](=O)[O-])sc2C)cc1`, for which the Potency entry is “inactive” and the cell number change is 27.2%.

As to `O=C(COC(=O)c1ccc(NS(=O)(=O)c2ccc(F)c(F)c2)cc1)NCC1CCCO1` (stereo not drawn), the Potency result is “inactive” and the cell number change is 10.2%.

Turning to `COc1ccc(C(=O)OCc2ccc(C)cc2)cc1S(=O)(=O)N1CCOCC1`, the Potency entry was “inactive” and the cell number change is 0.435%.

As for `CSc1ccccc1NC(=O)CN(c1cccc(C)c1)S(C)(=O)=O`, the Potency result is “inactive” and the cell number change is -13.7%.

With `O=C(CCc1nc2ccccc2c(=O)[nH]1)NCCN1C(=O)S/C(=C\c2ccc(Cl)cc2Cl)C1=O`, the Potency entry was “inactive” and the cell number change turned out to be 1.43%.

With `Cc1ccc(-n2nc3c(=O)n(C(C)C(=O)NCCCc4ccccc4)nc(C)c3c2C)cc1` (stereo not drawn), the Potency result was “inactive” and the cell number change is -8.4%.

For `COc1ccccc1-n1c(SCC(=O)Nc2nnc(C)s2)nc2c(c1=O)SCC2`, the Potency entry is “inactive” and the cell number change was 4.2%.

For the compound `CC(=O)N/N=C(\C)CC(=O)Nc1cccc2c1CCCC2`, the Potency result was “inactive” and the cell number change was found to be -11.4%.

Consider `COc1cccc(-c2nc(CS(=O)(=O)CC(=O)NCc3ccccc3)c(C)o2)c1`, for which the Potency entry is “inactive” and the cell number change was 1.69%.

`O=C(Cc1cccc(NC(=O)C2CCN(C(=O)CCc3ccccc3)CC2)c1)Nc1cccc(C(=O)N2CCCC2)c1`: the Potency entry was “inactive” and the cell number change stood at -25.9%.

Consider `CCOC(=O)C1=C(C)NC(=O)NC1c1ccc(OC(C)C(=O)O)c(OC)c1` (stereo not drawn), for which the Potency entry was “inactive” and the cell number change is 0.405%.

As for `CC(=O)N1CCOc2ccc(S(=O)(=O)N3CCC(C(=O)NCc4ccc(C)cc4)CC3)cc21`, the Potency entry was “inactive” and the cell number change is 17.2%.

For `c1cncc(-c2cn(C[C@H]3CC[C@@H]([C@@H]4CC[C@H](Cn5cc(-c6cccnc6)nn5)O4)O3)nn2)c1`, the Potency is 14.6 µM (active) and the cell number change was 9.88%.

Turning to `O=C(CN1C(=O)NC2(CCCC2)C1=O)N1CCN(Cc2ccccc2)CC1`, the Potency entry was “inactive” and the cell number change is 0.232%.

On to `COc1cccc2cc(C(=O)OCc3ccccc3)c(=O)oc12`, for which the Potency was 1.46 µM (active) and the cell number change worked out at -24.9%.

For the compound `CCCCC[C@H]1CN(C2CCCCC2)C(=O)[C@@H]1CC(=O)NCc1ccccc1`, the Potency was 16.4 µM (active) and the cell number change turned out to be -8.08%.

Take `COCCn1c(=O)[nH]c(=O)c2c(C(F)(F)F)cc(-c3cccs3)nc21`: the Potency entry was “inactive” and the cell number change is 6.31%.

As to `COc1ccc(CNC(=O)c2ccc3c(c2)NC(=O)C(C)S3)cc1` (stereo not drawn), the Potency entry is “inactive” and the cell number change is -2.51%.

As for `CCN1CCN(Cc2c(C)[nH]c3ccc(OC)cc3c2=O)CC1`, the Potency entry is “inactive” and the cell number change is 9.98%.

With `Cc1nc2ccccc2n1Cc1ccccc1`, the Potency entry was “inactive” and the cell number change is -17%.

For `COc1ccc(CN(Cc2ccc(OC)cc2)S(=O)(=O)c2ccc(-n3cnnn3)c(C)c2)cc1`, the Potency result is “inactive” and the cell number change turned out to be -0.43%.

Consider `COc1cccc(C(=O)N2CCN(C(=O)C3COc4ccccc4O3)CC2)c1` (stereo not drawn), for which the Potency result was “inactive”.

As to `CCOc1ccccc1N=C1SC(CC(=O)Nc2ccc(OC)cc2OC)C(=O)N1CCC1=CCCCC1` (stereo not drawn), the Potency is 25.9 µM (active) and the cell number change came to -18.8%.

Take `CCCCOc1ccc(C(=O)N=c2sccn2C)cc1OC`: the Potency entry was “inactive” and the cell number change is -1.16%.

Consider `Cc1ccc(N(CC(O)CN2CCCCC2)S(=O)(=O)c2ccccc2)cc1` (stereo not drawn), for which the Potency result is “inactive” and the cell number change was -15.7%.

As to `O=[N+]([O-])c1cccc(C(=S)N2CCCC2)c1`, the Potency entry is “inactive” and the cell number change came out at 3.41%.

Take `COc1ccc(/C(C)=N/NC(=O)CNC(=O)c2cccnc2)cc1`: the Potency result is “inactive” and the cell number change came to 7.78%.

As for `Cc1ccc(NC(=O)COC(=O)C2CCC(=O)N2)c(S(=O)(=O)N2CCOCC2)c1` (stereo not drawn), the Potency is 3.66 µM (active) and the cell number change was 2.3%.

With `Cc1cc(NC(=O)CCC(=O)N(CC(=O)NCC2CCCO2)c2ccc(Cl)c(Cl)c2)no1` (stereo not drawn), the Potency entry was “inactive” and the cell number change was 10.4%.

On to `COc1ccc(-n2c(SCC(=O)NCC3CCCO3)nc3c([nH]c4ccccc43)c2=O)cc1OC` (stereo not drawn), for which the Potency result was “inactive” and the cell number change is -13.6%.

For `CC1CCCCC1NC(=O)COC(=O)Cc1ccc(Cl)cc1` (stereo not drawn), the Potency result is “inactive” and the cell number change is -17.8%.

Regarding `O=C(CN1CCN(c2ccccn2)CC1)Nc1ccccc1`, the Potency entry is “inactive” and the cell number change was found to be 6.43%.

Consider `COc1ccc(C(=O)N2CCCC(C(N)=O)C2)cc1S(=O)(=O)N1CCOCC1` (stereo not drawn), for which the Potency entry was “inactive” and the cell number change is 10.1%.

In the case of `Cc1[nH]c2ccccc2c1SCCNC(=O)c1ccc(S(=O)(=O)N2CCCC2)cc1`, the Potency entry is “inactive” and the cell number change is -15.8%.

Regarding `COc1ccc(NC(=O)C2C3C=CC4(O3)C2C(=O)N(CCCN2CCCCC2)C4C(=O)NC2CCCC(C)C2C)cc1` (stereo not drawn), the Potency result is “inactive” and the cell number change is 20.6%.

On to `Cc1cc(=O)[nH]c(SCC(=O)N2CCCCC2)n1`, for which the Potency result is “inactive” and the cell number change is 4.95%.

Take `CCN(Cc1ccncc1)C(=O)c1cc(COc2ccc(F)cc2F)on1`: the Potency entry is “inactive” and the cell number change is -20.5%.

As to `O=C(CN1CCN(S(=O)(=O)c2ccccc2)CC1)Nc1ccc(Cl)c(Cl)c1`, the Potency result was “inactive” and the cell number change is 16.9%.

With `COc1ccc(OC)c(N(CC(=O)Nc2ccc(NC(C)=O)cc2)S(C)(=O)=O)c1`, the Potency entry is “inactive” and the cell number change was 18.4%.

With `O=C(O)CCCN1C(=O)/C(=C/c2ccncc2)SC1=S`, the Potency entry was “inactive” and the cell number change is -13%.

For the compound `Cc1cc(NC(=O)COC(=O)c2ccccc2[N+](=O)[O-])no1`, the Potency entry is “inactive” and the cell number change is -0.913%.

As for `Cc1ccc(S(=O)(=O)N2CCN(C(=O)CSc3ncn[nH]3)CC2)cc1`, the Potency is 16.4 µM (active) and the cell number change was found to be 5.31%.

On to `CCNC(=S)N1CCN(c2ccccn2)CC1`, for which the Potency result was “inactive” and the cell number change came to 12.6%.

`CCc1c(C)nc(N)n2c(SCC(=O)NC3CCCCC3)nnc12`: the Potency is 1.3 µM (active) and the cell number change was 19.2%.

For `CC12CCC(c3c(C(=O)O)nn(-c4ccc(F)cc4)c31)C2(C)C` (stereo not drawn), the Potency is 16.4 µM (active) and the cell number change was -9.61%.

Consider `CCC(C(=O)NC(C)(C)C)N(Cc1ccccc1Cl)C(=O)c1snc(C(N)=O)c1N` (stereo not drawn), for which the Potency result is “inactive” and the cell number change was -22.3%.

On to `COc1ccc2[nH]cc(CCNC(=O)COc3cc(C)cc4oc(=O)cc(C)c34)c2c1`, for which the Potency result was “inactive” and the cell number change is -0.087%.

With `COC(=O)C1(C(C[N+](=O)[O-])c2ccco2)C(=O)NCC1c1ccccc1` (stereo not drawn), the Potency result was “inactive”.

Regarding `N#C/C(=C\c1ccc([N+](=O)[O-])o1)c1nc2ccccc2[nH]1`, the Potency is 4.11 µM (active) and the cell number change was -21.1%.

As for `CC(C)(C)c1ccc(-n2ncc3c2CCCC3NC(=O)CCn2cncn2)cc1` (stereo not drawn), the Potency was 3.66 µM (active) and the cell number change came to -29.9%.

Consider `OC(CNCc1cccnc1)COc1ccc2ccccc2c1` (stereo not drawn), for which the Potency entry is “inactive” and the cell number change turned out to be -3.7%.

On to `CCCc1cc(=O)oc2cc(C)cc(OC(C)C(=O)NCCCN3CCOCC3)c12` (stereo not drawn), for which the Potency result is “inactive” and the cell number change was 6.42%.

For `CC(=Nc1ccc(O)cc1)c1sc2ccccc2c1O`, the Potency entry was “inactive” and the cell number change worked out at 0.835%.

For the compound `COc1ccc(C)cc1NC(=O)C1CCCN(S(=O)(=O)c2cccc3nonc23)C1` (stereo not drawn), the Potency entry is “inactive”.

For the origin of these results see PubChem BioAssay AID2685 (National Center for Advancing Translational Sciences (NCATS), 2010).
